# Source: PubChem (National Center for Advancing Translational Sciences (NCATS))
# HT1080 IDH1KD tx – kills HT-1080 cells with IDH1 knockdown | HT-1080 IDH1 knockdown viability, ATP luminescence, 48 h | Potency, µM (series often up to 46.1 µM), usual class: cytotoxic | 360,000 tested, 2% active
#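 Using the IDH1-knockdown HT-1080 line run in the same batch and compound series as the NT line, viability after 48 h at 37 °C was determined by CellTiter-Glo luminescence and expressed as % activity.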
# ALOX12 inh – blocks human arachidonate 12S-lipoxygenase; 580,000 tested, 1.1% active; Potency, µM (highest dose often 108 µM), actives largely listed as inhibitors; AID 1671190; purified 12hLO, xylenol orange hydroperoxide absorbance; P18054
# Target sequence (P18054 whole entry, looked up): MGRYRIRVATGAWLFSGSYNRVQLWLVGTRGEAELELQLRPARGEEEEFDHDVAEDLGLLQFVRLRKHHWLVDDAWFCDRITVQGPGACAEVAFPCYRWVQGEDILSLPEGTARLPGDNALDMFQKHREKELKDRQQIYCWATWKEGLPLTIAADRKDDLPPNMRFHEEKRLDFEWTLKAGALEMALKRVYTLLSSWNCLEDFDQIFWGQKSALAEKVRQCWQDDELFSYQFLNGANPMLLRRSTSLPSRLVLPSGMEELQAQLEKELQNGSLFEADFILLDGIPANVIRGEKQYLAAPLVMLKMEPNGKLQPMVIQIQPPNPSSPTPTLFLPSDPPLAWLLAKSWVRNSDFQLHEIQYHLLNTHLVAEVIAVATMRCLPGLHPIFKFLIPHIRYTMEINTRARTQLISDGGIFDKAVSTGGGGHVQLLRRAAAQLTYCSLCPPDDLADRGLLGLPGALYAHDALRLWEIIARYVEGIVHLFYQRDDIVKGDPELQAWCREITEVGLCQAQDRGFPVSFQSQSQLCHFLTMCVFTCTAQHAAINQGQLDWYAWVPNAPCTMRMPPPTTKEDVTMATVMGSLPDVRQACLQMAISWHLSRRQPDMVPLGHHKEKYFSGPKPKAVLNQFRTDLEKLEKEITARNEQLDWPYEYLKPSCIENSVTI
#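 Purified human 12hLO (150 nM final) in 25 mM Hepes, 0.01% Triton X-100, pH 7.0 was preincubated 15 min at room temperature with compound. Then 40 uM arachidonic acid was added, 30 min. Hydroperoxide was read by Fe-XO absorbance ratio 573/405 nm.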
# TDP1 cell noCPT – qHTS for Inhibitors of human tyrosyl-DNA phosphodiesterase 1 (TDP1): qHTS in cells in absence of CPT. Potency, µM (titrated, usually from 46.2 µM), usual class: inhibitors. 420,000 tested, 15% active. DT40 Tdp1-/- hTDP1 cells, no CPT, ATP luminescence, 48 h; note: nearly all actives have a fitted effect of over 55% in size
#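 Stably hTDP1-transfected Tdp1-null chicken DT40 cells were treated with library compounds minus camptothecin and grown for at least 48 hr at 37 °C, after which cellular ATP was quantified by luminescence.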
# HT1080NT lethal – kills 2HG-producing HT-1080-NT fibrosarcoma cells | HT-1080-NT fibrosarcoma viability, CellTiter-Glo ATP luminescence, 48 h | Potency, µM (doses to about 46.1 µM), most hits filed as cytotoxic | 360,000 tested, 1.6% active | AID 686970;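 note: NT is the 2HG producing partner of a matched IDH1 knockdown line; nearly all actives have a fitted effect of over 55% in size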
#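 Toxicity toward the 2HG-producing NT line was scored as %Activity, normalised to DMSO and no-cell wells, from CellTiter-Glo luminescence after 48 hours' treatment.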
# IL1B secr inh – inhibitors of inflammasome signaling (IL-1 beta secretion). activity change, % at 57.5 µM. 360,000 tested, 4.7% active. THP-1 LPS/ATP IL-1B secretion, AlphaLISA, 16 h; hits give low values; in the data active = activity change below about -50%; inconclusive = mostly about -30% to -49%
#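 Secreted IL-1B measured by AlphaLISA bead assay after 16 h compound exposure of THP-1 cells; compounds (final up to 57.5 uM) added 1 h before LPS (250 ng/mL) and ATP (1.25 mM) stimulation; lower signal means less secretion.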
# DT40 TDP1 CPT – DT40-hTDP1 cell growth loss with CPT; chicken DT40 Tdp1-/-;hTDP1 cells + 20 nM CPT, ATP luminescence, 48 h; Potency, µM (top dose mostly 46.2 µM), usual class: inhibitors; 420,000 tested, 12% active; note: nearly all actives have a fitted effect of over 55% in size
#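 Cell growth measured by CellTiter-Glo luminescence after a minimum 48 h, 37 C compound exposure with 20 nM CPT in Tdp1-knockout DT40 cells stably expressing hTDP1, seeded 400/well; qHTS titration format.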
# Hits are given with their value; – = inactive; ? = inconclusive; · = no result shown. Only a selection was taken, and hits are over-represented in it overall. Unless noted, calls come from the whole dose curve; as a rule, active = well fitted curve in the direction sought with a large enough effect; inconclusive = small, poorly fitted or top-dose-only effect, or another doubt; inactive = no such curve, though single readings can be large; an effect the other way counts as inactive or inconclusive.
SMILES,HT1080 IDH1KD tx,ALOX12 inh,TDP1 cell noCPT,HT1080NT lethal,IL1B secr inh,DT40 TDP1 CPT
CCc1ccccc1NC(=O)CSc1nnc(CC)c(CC)n1,·,–,–,·,·,–
COCc1cc(C)nc(SCC[N+](C)(C)CC(=O)Nc2cccc(C(F)(F)F)c2)c1C#N,–,–,?,–,-50.8,20.6µM
O=C1C[C@H](c2ccc(O)cc2)Oc2cc(O[C@@H]3O[C@H](CO)[C@@H](O)[C@H](O)[C@H]3O)cc(O[C@@H]3O[C@H](CO)[C@@H](O)[C@H](O)[C@H]3O)c21,–,–,–,–,–,–
CCc1ccc(S(=O)(=O)Nc2cc(-c3cn4ccccc4n3)ccc2C)cc1,·,–,?,·,·,?
CCCOc1cccc(C(=O)Nc2cc(-c3ccccc3)no2)c1,·,?,?,·,·,11.6µM
CC(C)n1c(CSCc2ccc(Cl)cc2Cl)n[nH]c1=S,–,45µM,?,–,–,–
CCN1CCN(c2nc3ccccc3nc2C(C#N)S(=O)(=O)c2ccc(C)c(C)c2)CC1 (configuration not stated),–,–,–,–,–,–
COc1ccc(CN(C)C(=O)C23CC4CC(CC(Cl)(C4)C2)C3)c(OC)c1OC,–,–,20.6µM,–,?,23.1µM
Cc1cc2oc(C(=O)N(Cc3ccccc3)Cc3ccco3)cc(=O)c2cc1Cl,·,–,·,·,·,·
CCC/C(O)=C1\C(=O)CC(c2ccccc2)CC1=NCCc1c(C)[nH]c2ccccc12 (configuration not stated),–,–,?,–,?,?
COc1ccc(CC(=O)N2CCN(c3ccc(F)cc3)CC2)cc1,–,–,?,–,–,–
CCOC(=O)c1oc2ccccc2c1NC(=O)CCl,?,–,7.3µM,–,?,10µM
O=C(c1ccc([N+](=O)[O-])cc1)N1CCSC1c1ccc(Br)cc1 (configuration not stated),–,?,18.4µM,–,–,?
COc1ccc(N2CCN(c3ncnc4c3nnn4C)CC2)cc1,·,–,?,·,·,?
CCOc1ccc(NCc2ccccc2OCc2cccc(F)c2)cc1,?,–,?,?,-54.3,?
CC(=O)c1cccc(NC(=O)C2CCCN(C(=O)c3cnn(-c4ccccc4)c3-n3cccc3)C2)c1 (configuration not stated),·,–,?,·,·,?
CCc1nn2c(=O)cc(CN(C)C3CCCCCC3)nc2s1,·,–,·,·,·,·
O=C(NCc1ccco1)c1cnn2c(C(F)F)cc(-c3ccccc3)nc12,–,–,–,–,–,–
O=C(Nc1cccc(Cl)c1)C1C2CCC3C(CCC21)C3(Cl)Cl (configuration not stated),?,–,16µM,?,-72,?
CCOCCCNC(=O)c1cc(Cl)c(NC(=O)C2=C(C)OCCS2)cc1OC,–,–,12µM,–,–,?
CC(C)NC(=O)CNC(=O)c1nc2ccccc2c(=O)[nH]1,·,–,·,·,·,·
Cc1cc(C(=O)CSc2nc3ccccc3o2)c(C)n1C1CC1,–,–,15µM,–,?,21µM
OC(Cc1ccc2ccccc2n1)c1ccccc1 (configuration not stated),·,·,?,·,·,–
FC(F)(F)C1=Nc2cccc3cccc(c23)N1,–,?,4.6µM,–,–,4.1µM
O=[N+]([O-])c1ccc(Sc2nnnn2-c2ccccc2)nc1,21µM,–,3.7µM,16µM,-97,3.3µM
SMILES,HT1080 IDH1KD tx,ALOX12 inh,TDP1 cell noCPT,HT1080NT lethal,IL1B secr inh,DT40 TDP1 CPT
OCCCNc1nc(-c2ccc(Br)cc2)nnc1-c1ccc(Cl)cc1,?,–,?,–,-56.6,23.1µM
CCCCSCCCNC(=O)c1ccc2c(c1)N(CC)C(=O)c1ccccc1S2=O (configuration not stated),–,–,?,–,–,18µM
CC(C)c1cnc2c(c1SCC(=O)Nc1ccc(OC(F)(F)F)cc1)c(=O)n(C)c(=O)n2C,·,–,8.2µM,·,·,9.2µM
O=C(NCCCCc1ccccc1)C12CC3CC(CC(C3)C1)C2,·,–,·,·,·,·
Cc1ccc(-n2ncc3c(NCCC4=CCCCC4)ncnc32)cc1C,·,?,?,·,·,10µM
Cc1ccc(S(=O)(=O)Nc2ccccc2C(=O)Nc2nc(-c3ccc(F)cc3)cs2)cc1,?,?,2.59µM,?,–,3.26µM
Cc1nnc(CN2CCC(c3nc4ccccc4s3)CC2)o1,·,–,·,·,·,·
CSCCC(N)C(=O)O (configuration not stated),·,·,–,·,·,–
Cc1noc2ncnc(NCc3cccc(Cl)c3)c12,·,–,18µM,·,·,16µM
COc1ccc2c(CNCc3cccs3)c(C(=O)O)n(Cc3ccc(F)cc3)c2c1,·,–,9.2µM,·,·,18.4µM
COc1cc(OC)nc(C(NC(=O)C2CCN(Cc3ccc(N(C)C)cc3)CC2)c2ccc(F)cc2)n1 (configuration not stated),–,–,?,–,–,?
Cc1ccc(-c2sc(-c3ccccc3)nc2CC(=O)Nc2ccccc2F)cc1,–,–,?,–,–,–
Cc1oc(-c2cccs2)nc1CN1CCN(CC(C)C)C(CCO)C1 (configuration not stated),–,–,?,–,–,?
O=C1NC2(CCN(C(=O)NC3CCCC3)CC2)Oc2ccccc21,·,–,·,·,·,·
O=C(NC1CCCc2ccccc21)C1CCN(c2c3c(nc4ncnn24)CCC3)CC1 (configuration not stated),–,–,?,–,–,?
O=c1oc2cc(OCc3nn[nH]n3)ccc2cc1-c1ccccc1,·,–,·,·,·,·
O=C(NC1CCCCC1)c1cc(Nc2cccc(C(F)(F)F)c2)nc2ccccc12,·,–,?,·,·,21µM
